Results reported in PubChem BioAssay (Tox21).
“And” between values parts separate entries of the source, which are not always exact repeats. Equal values may be shown once. Results filed as inconclusive are left out. The source holds several records for some structures; these can differ, active in one and inactive in another. The source made the active and inactive calls. Unless noted, calls come from the whole dose curve.

What was measured:
[1] = Nuclear factor erythroid 2-related factor 2/antioxidant responsive element (Nrf2/ARE) small molecule agonists: qHTS cell viability counter screen in human keratinocytes (AID 1919968; active = well fitted curve in the direction sought with a large enough effect in the repeat runs; an effect the other way counts as inactive or inconclusive; note: nearly all actives have a fitted effect of over 55% in size; note: potency is the fitted concentration of half-maximal effect)
How it was run: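 Stably transfected HaCaT (KeratinoSens), 1,500/well. Test agents in DMSO were applied for 23 h, 37 C/5% CO2. CellTiter-Fluor was incubated 1 h before the fluorescence read.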

[2] = Nuclear factor erythroid 2-related factor 2/antioxidant responsive element (Nrf2/ARE) small molecule agonists: luciferase reporter gene qHTS assay in human keratinocytes (AID 1919969); note: nearly all actives have a fitted effect of over 35% in size; note: potency is the fitted concentration of half-maximal effect
[3] = target: Gonadotropin-releasing hormone receptor (Homo sapiens) (UniProt P30968); experiment: Human gonadotropin-releasing hormone receptor (GnRHR) small molecule agonists, calcium flux assay in GnRHR-HEK293 cells (AID 1920063); note: nearly all actives have a fitted effect of over 35% in size
How it was run: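 Stable human GnRHR HEK293 line. 18 h plating, then calcium dye for 1 h at 37 C. Agonist-mode compound addition from DMSO stocks; fluorescence monitored 3 min.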

[4] = target: KiSS-1 receptor (Homo sapiens) (UniProt Q969F8); experiment: Human kisspeptin (KISS1R) small molecule agonists, calcium flux assay in KISS1R-HEK293 cells (AID 1920064; active = well fitted curve in the direction sought with a large enough effect in the repeat runs; an effect the other way counts as inactive or inconclusive)
How it was run: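 After overnight (18 h) culture at 37 C/5% CO2, human KISS1R-HEK293 cells received calcium dye for 1 h, then test compound; emission at 540 nm (excitation 480 nm) was tracked for 3 min.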

[5] = G protein-coupled receptor (GPCR) small molecule agonists, calcium flux assay: HEK293 wild type cell line counter screen (AID 1920065)
How it was run: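 Following 18 h incubation at 37 C/5% CO2, plates got calcium dye for 1 h; compounds, ATP or DMSO were then pinned in and fluorescence followed kinetically (480/540 nm).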

[6] = p53 small molecule agonists, cell-based qHTS assay with human liver microsomes (AID 1963577);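 note: p53 response element beta-lactamase reporter cells with liver microsomes plus NADPH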
How it was run: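 Metabolically competent format: test substances, human liver microsomes and NADPH (both 0.5 mg/mL final) incubated with p53RE-bla cells 16 h at 37 C. Beta-lactamase reporter signal then quantified by fluorescence.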

[7] = p53 small molecule agonists, cell-based qHTS assay with rat liver microsomes (AID 1963578)
How it was run: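 Each plate received p53RE-bla cells, then compound, then rat liver microsomes and NADPH (both 0.5 mg/mL final). Plates were held 16 h at 37 C, and beta-lactamase activity was detected with LiveBLAzer over 2 h.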

[8] = p53 small molecule agonists, cell-based qHTS assay with human liver microsomes: qHTS cell viability counter screen (AID 1963579); note: nearly all actives have a fitted effect of over 45% in size
How it was run: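 Tox21 library compounds, delivered from DMSO stocks, were tested on p53RE-bla cells together with 0.5 mg/mL human liver microsomes and 0.5 mg/mL NADPH (final) over 16 h at 37 C; CellTiter-Glo luminescence served as the cytotoxicity measure.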

[9] = p53 small molecule agonists, cell-based qHTS assay with rat liver microsomes: qHTS cell viability counter screen (AID 1963580); note: nearly all actives have a fitted effect of over 45% in size
How it was run: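 Cytotoxicity counter screen: intracellular ATP read by CellTiter-Glo luminescence in the p53 reporter wells. HCT-116 p53RE-bla cells were treated for 16 h at 37 C alongside rat liver microsomes and NADPH, each 0.5 mg/mL final.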

[10] = p53 small molecule agonists, cell-based qHTS assay: qHTS cell viability counter screen (AID 1963581); note: nearly all actives have a fitted effect of over 45% in size
How it was run: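 qHTS counter screen: 16 h compound exposure at 37 C of p53RE-bla HCT-116 cells (4,000 per well, seeded 5 h prior), cell viability by ATP luminescence.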

[11] = target: 5-hydroxytryptamine receptor 2A (Homo sapiens) (UniProt P28223); experiment: 5-hydroxytryptamine receptor 2A (HTR2A) small molecule agonists, cell-based qHTS assay (AID 1963587); note: nearly all actives have a fitted effect of over 30% in size; note: potency is the fitted concentration of half-maximal effect
How it was run: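 Kinetic calcium-flux fluorescence (2 min, 1 sec intervals) after compound addition in agonist mode. HTR2A-CHO cells were cultured 18 h, then dye-loaded 1 h at 37 C.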

[12] = target: Muscarinic acetylcholine receptor M1 (Homo sapiens) (UniProt P11229); experiment: Cholinergic receptor muscarinic 1 (CHRM1) small molecule agonists, cell-based qHTS assay (AID 1963589); note: nearly all actives have a fitted effect of over 35% in size
How it was run: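 Kinetic fluorescence (1 s intervals) of calcium-sensitive dye in human M1 CHO cells after compound addition; cells pre-incubated 18 h at 37 C/5% CO2 and dye-loaded 1 h.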

[13] = cAMP Responsive Elements (CRE) small molecule antagonists, cell-based qHTS assay (AID 1963591; active = well fitted inhibition curve with a large enough effect in the signal ratio in the repeat runs, not every such curve was filed as active; the % refers to the signal ratio)
How it was run: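 Reporter line CRE-bla HEK 293T in dialyzed-FBS DMEM; cells preincubated 18 h, treated 3 h with compound plus NKH477 (0.25 uM final); LiveBLAzer FRET, 2 h RT.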

[14] = target: Beta-2 adrenergic receptor (Homo sapiens) (UniProt P07550); experiment: Adrenergic beta2 receptor (ADRB2) small molecule antagonists, cell-based qHTS assay (AID 1963592); note: series mostly up to about 92 µM; nearly all actives have a fitted effect of over 50% in size
How it was run: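 Assay format: CHO-ADRB2 cells, 18-20hr seeding at 37C/5% CO2, then compound plus 1nM isoproterenol agonist mix for 0.5hr RT. Homogeneous time-resolved fluorescence cAMP detection after 1hr, expressed as 665/615 nm ratio.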

[15] = target: D(2) dopamine receptor (Homo sapiens) (UniProt P14416); experiment: Dopamine D2 receptor (DRD2) small molecule agonists, cell-based qHTS assay (AID 1963594); note: nearly all actives have a fitted effect of over 35% in size
How it was run: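 cAMP accumulation in DRD2-HEK293 cells measured by HTRF after 1 h detection; compounds added 10 min before NKH477 (200nM […]) forskolin-analogue stimulation, 30 min at room temperature, with Ro20-1724 present at 0.1 mM final.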

[16] = target: D(2) dopamine receptor (Homo sapiens) (UniProt P14416); experiment: Dopamine D2 receptor (DRD2) small molecule antagonists, cell-based qHTS assay (AID 1963595; active = well fitted inhibition curve with a large enough effect in the signal ratio in the repeat runs, with a control signal flat; the % refers to the signal ratio)
How it was run: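 HTRF cAMP read-out at 665 and 620 nm emission (340 nm excitation). Antagonist mode: compounds were tested against 12 nM quinpirole in DRD2-HEK293 cells, with 200 nM NKH477 raising cAMP and 0.1 mM Ro20-1724 blocking its breakdown.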

[17] = target: 5-hydroxytryptamine receptor 2A (Homo sapiens) (UniProt P28223); experiment: 5-hydroxytryptamine receptor 2A (HTR2A) small molecule antagonists, cell-based qHTS assay (AID 1963586); note: nearly all actives have a fitted effect of over 45% in size
How it was run: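 CHO cells stably expressing human HTR2A were plated for 18 h at 37 C, then loaded with calcium dye for 1 h. Compounds were preincubated 5 min at room temperature before DOI (4 nM solution) was added. Kinetic fluorescence was read for 3 min.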

[18] = cAMP Responsive Elements (CRE) small molecule agonists, cell-based qHTS assay (AID 1963590)
How it was run: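 Test agents in DMSO were incubated 3 h at 37 C/5% CO2 with CRE-bla HEK 293T cells seeded 18 h earlier; LiveBLAzer B/G FRET substrate was added and read after 2 h at room temperature.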

[19] = target: Beta-2 adrenergic receptor (Homo sapiens) (UniProt P07550); experiment: Adrenergic beta2 receptor (ADRB2) small molecule agonists, cell-based qHTS assay (AID 1963593);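 note: CHO cells stably overexpressing human ADRB2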
How it was run: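 CHO cells stably over-expressing ADRB2 were plated overnight at 37C, then dosed with compounds plus a stimulation mix containing 100uM IBMX and 25uM Ro-20-1724 for 0.5hr at room temperature. cAMP was measured by HTRF competition, 1hr.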

[20] = p53 small molecule agonists, cell-based qHTS assay (AID 1963582; active = well fitted activation curve with a large enough effect in the signal ratio in the repeat runs, not every such curve was filed as active; the % refers to the signal ratio)
How it was run: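 Measured: fluorescence from cleaved LiveBLAzer substrate. System: p53RE-bla cells, 16 h compound treatment at 37 C, 2 h substrate step at room temperature.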
% is set by controls: 0 for no effect and ±100 for the full control effect.

Sequence of D(2) dopamine receptor (Homo sapiens) (P14416 whole entry, looked up): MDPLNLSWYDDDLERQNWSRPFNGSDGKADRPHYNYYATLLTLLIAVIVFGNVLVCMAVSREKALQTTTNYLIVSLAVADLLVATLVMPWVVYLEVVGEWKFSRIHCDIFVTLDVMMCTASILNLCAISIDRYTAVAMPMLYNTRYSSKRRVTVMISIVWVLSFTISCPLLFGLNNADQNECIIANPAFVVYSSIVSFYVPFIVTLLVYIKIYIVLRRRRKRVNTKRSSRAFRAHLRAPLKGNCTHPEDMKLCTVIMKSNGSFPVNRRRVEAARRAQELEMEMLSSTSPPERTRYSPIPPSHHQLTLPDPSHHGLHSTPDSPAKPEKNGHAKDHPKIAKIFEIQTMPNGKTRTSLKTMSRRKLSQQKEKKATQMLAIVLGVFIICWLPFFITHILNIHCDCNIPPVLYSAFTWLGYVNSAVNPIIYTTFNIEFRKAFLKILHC
Sequence of Muscarinic acetylcholine receptor M1 (Homo sapiens) (P11229 whole entry, looked up): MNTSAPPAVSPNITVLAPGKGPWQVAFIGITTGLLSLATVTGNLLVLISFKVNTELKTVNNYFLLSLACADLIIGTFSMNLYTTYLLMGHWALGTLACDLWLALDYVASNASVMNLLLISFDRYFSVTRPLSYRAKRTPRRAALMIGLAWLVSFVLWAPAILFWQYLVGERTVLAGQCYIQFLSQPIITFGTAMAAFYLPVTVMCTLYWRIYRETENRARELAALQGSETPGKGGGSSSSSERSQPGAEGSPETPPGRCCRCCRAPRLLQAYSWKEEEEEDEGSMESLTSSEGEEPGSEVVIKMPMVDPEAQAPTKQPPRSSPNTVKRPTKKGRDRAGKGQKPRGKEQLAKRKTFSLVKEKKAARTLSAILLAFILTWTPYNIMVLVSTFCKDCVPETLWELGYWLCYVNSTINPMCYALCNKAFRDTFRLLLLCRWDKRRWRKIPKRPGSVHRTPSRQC
Sequence of Gonadotropin-releasing hormone receptor (Homo sapiens) (P30968 whole entry, looked up): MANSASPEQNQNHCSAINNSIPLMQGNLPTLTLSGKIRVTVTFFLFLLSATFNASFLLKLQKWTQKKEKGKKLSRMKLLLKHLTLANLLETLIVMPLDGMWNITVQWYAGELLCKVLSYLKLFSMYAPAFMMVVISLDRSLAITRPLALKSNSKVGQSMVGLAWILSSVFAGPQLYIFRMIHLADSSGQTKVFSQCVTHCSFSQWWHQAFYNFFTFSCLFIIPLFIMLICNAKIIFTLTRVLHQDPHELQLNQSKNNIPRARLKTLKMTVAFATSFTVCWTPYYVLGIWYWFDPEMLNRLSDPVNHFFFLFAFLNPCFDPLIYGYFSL
Sequence of 5-hydroxytryptamine receptor 2A (Homo sapiens) (P28223 whole entry, looked up): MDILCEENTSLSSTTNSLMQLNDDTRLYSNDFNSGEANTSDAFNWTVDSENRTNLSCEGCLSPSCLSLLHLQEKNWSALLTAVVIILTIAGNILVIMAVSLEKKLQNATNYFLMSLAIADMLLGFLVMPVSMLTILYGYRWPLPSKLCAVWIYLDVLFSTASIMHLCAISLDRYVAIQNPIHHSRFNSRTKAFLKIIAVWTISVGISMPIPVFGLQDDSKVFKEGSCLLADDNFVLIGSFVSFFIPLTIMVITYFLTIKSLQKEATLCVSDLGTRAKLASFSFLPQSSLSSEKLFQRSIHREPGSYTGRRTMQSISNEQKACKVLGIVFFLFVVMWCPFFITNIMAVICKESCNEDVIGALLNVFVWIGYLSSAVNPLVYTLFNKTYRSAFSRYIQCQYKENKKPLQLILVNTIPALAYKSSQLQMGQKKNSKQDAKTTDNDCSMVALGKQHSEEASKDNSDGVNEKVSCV
Sequence of Beta-2 adrenergic receptor (Homo sapiens) (P07550 whole entry, looked up): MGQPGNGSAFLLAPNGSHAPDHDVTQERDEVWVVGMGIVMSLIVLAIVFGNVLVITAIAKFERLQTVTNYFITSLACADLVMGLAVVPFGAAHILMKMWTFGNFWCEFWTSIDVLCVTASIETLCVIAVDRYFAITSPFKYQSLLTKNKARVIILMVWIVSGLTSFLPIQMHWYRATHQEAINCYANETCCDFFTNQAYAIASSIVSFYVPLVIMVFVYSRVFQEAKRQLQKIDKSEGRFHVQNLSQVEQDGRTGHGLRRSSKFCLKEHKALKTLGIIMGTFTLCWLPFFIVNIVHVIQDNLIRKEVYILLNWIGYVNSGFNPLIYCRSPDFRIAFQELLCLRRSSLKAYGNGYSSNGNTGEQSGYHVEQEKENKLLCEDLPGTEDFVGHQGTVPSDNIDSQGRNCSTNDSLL
Sequence of KiSS-1 receptor (Homo sapiens) (Q969F8 whole entry, looked up): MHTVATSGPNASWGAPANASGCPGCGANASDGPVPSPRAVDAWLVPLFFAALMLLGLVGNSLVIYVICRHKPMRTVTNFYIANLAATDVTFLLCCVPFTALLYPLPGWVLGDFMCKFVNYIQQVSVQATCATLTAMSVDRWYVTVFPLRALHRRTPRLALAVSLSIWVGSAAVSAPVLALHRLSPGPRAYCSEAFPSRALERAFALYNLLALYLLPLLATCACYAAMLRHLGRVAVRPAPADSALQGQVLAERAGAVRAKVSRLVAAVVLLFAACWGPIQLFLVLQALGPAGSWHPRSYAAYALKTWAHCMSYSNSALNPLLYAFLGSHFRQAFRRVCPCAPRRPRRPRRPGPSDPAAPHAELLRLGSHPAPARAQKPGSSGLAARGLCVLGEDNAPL

O=[Se](O)O
inactive and 5.23 µM (active): Potency [2]
inactive: Potency [1] | Potency [3] | Potency [4] | Potency [5] | Potency [6] | Potency [7] | activity change, negative = cytotoxicity [8] -2.48% [at 13.5 µM] | Potency [9] | Potency [10] | activation [11] -0.26% [at 15.9 µM] | Potency [12] | activity change, negative = inhibition [13] 2.98% [at 18.9 µM] | Potency [14] | Potency [15] | Potency [16]
active: Potency [11] 19.5 µM

O=C1OC(c2ccc(O)cc2)(c2ccc(O)cc2)c2ccccc21
24.2 µM (active) and inactive: Potency [2]
inactive: Potency [3] | Potency [4] | Potency [5] | Potency [6] | Potency [7] | Potency [8] | Potency [9] | Potency [10] | Potency [17] | Potency [12] | Potency [18] | Potency [13] | Potency [14] | Potency [15] | Potency [16]
48.2 µM (active) and inactive: Potency [1]

Cc1c(OCC(F)(F)F)ccnc1CS(=O)c1nc2ccccc2[nH]1 (centres undefined)
active: Potency [2] 24.3 µM and 33.5 µM
inactive: Potency [1] | Potency [3] | Potency [4] | Potency [5] | Potency [6] | Potency [7] | Potency [8] | Potency [9] | Potency [10] | Potency [18] | Potency [13] | Potency [14] | Potency [19] | Potency [15] | Potency [16]

CC(=O)O[C@]1(C(C)=O)CC[C@H]2[C@@H]3C[C@H](C)C4=CC(=O)CC[C@]4(C)[C@H]3CC[C@@]21C
inactive: Potency [1] | Potency [2] | Potency [3] | Potency [4] | Potency [5] | Potency [6] | Potency [7] | Potency [8] | Potency [9] | Potency [10] | Potency [20] | Potency [14] | Potency [19] | Potency [15] | Potency [16]

CC(=O)Oc1ccc(C(c2ccc(OC(C)=O)cc2)c2ccccn2)cc1
inactive: Potency [1] | Potency [3] | Potency [4] | Potency [5] | Potency [6] | Potency [7] | Potency [8] | Potency [9] | Potency [10] | Potency [14] | Potency [19] | Potency [15] | Potency [16]
active: Potency [2] 121 nM and 841 nM

CN(C)c1nc(N(C)C)nc(N(C)C)n1
inactive: Potency [1] | Potency [3] | Potency [4] | Potency [5] | Potency [6] | Potency [7] | Potency [8] | Potency [9] | Potency [10] | Potency [20] | Potency [18] | Potency [14] | activation [19] 17.3% [at 8.39 µM] | Potency [15] | Potency [16]
3.94 µM (active) and inactive: Potency [2]

NC(N)=NC(N)=NCCc1ccccc1
inactive: Potency [1] | Potency [2] | Potency [3] | Potency [4] | Potency [5] | Potency [6] | Potency [7] | Potency [8] | Potency [9] | Potency [10] | Potency [17] | Potency [11] | Potency [12] | Potency [18] | Potency [13] | Potency [14] | Potency [19] | Potency [15] | Potency [16]
